Potency and affinity values are given separately. Inconclusive results are not listed. Activity calls are given as the source filed them. Unless noted, no rule for the calls is given here.
Columns and labels:
[1] = RMG-1 ovarian cancer cell viability loss – cherry-pick, dose response (AID 687029;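 active = signal drop whose fitted half-maximal concentration is at most twice the top valid dose, in every test run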;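 also: cells exposed to compound for 96 hours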)
[2] = IOSE-T80 viability loss, PAX8-independent line – cell-based, cherry-pick, selectivity assay for PAX8 inhibitor project, dose response (AID 687032;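 active = fitted half-maximal concentration for viability loss no higher than twice the top valid dose, in every repeat run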;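 also: cells exposed to compound for 96 h before reading; 0% = neutral control wells and -100% = 2 µM mitoxantrone kill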)
[3] = CMV-driven luciferase expression suppression in HEK293 – cell-based, luminescence, dry powder, counter-screen for Pax8 inhibitor project, dose response (AID 743020;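 active = signal-lowering compounds whose fitted half-maximal concentration is at or below twice the top tested dose in every run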;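 also: HEK293 cells stably expressing the CMV luciferase reporter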)
[4] = general cell-killing toxicity readout – plate reader, dry powder samples, cytotoxicity control for PAX8 inhibitor project, dose response (AID 743021)
[5] = IGROV1 cell killing – plate reader, dry powder samples, PAX8 inhibitor project, dose response (AID 743043);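 also: more negative means fewer viable cells or more cytotoxicity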
[6] = OVCAR-3 cell viability loss – plate reader, dry powder samples, PAX8 inhibitor project, dose response (AID 743044); conditions: max activity: at 35 µM, hits give low values unless noted
[7] = toxicity toward immortalized ovarian surface epithelium – cell-based, plate reader, dry powder samples, cytotoxicity control for PAX8 inhibitor project, dose response (AID 743045);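 also: 0% = neutral control median and -100% = positive control median; more negative values mean more cell killing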
[8] = A2780 cell killing – plate reader, dry powder samples, cytotoxicity control, dose response (AID 743046);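 also: 0% = neutral control wells and -100% = cytotoxic reference compound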

CCN(CC)c1ccc(C(NC(=O)C(C)C)c2ccc3cccnc3c2O)cc1 (stereo unspecified)
inactive: outcome [1] | outcome [2] | outcome [3] | outcome [4]

O=C(NCC1CCCO1)C(=Cc1cccc([N+](=O)[O-])c1)C(=O)NCC1CCCO1 (stereo unspecified)
inactive: outcome [1] | outcome [2] | outcome [3] | outcome [4]

COc1ccc(/C=C/c2nc3ccccc3n2C)cc1
inactive: outcome [1] | outcome [2] | outcome [3]

Cc1cccc(N(Cc2ccccc2)C(=O)CCl)c1
inactive: outcome [1] | outcome [2] | outcome [3]

O=C(c1nnsc1S(=O)(=O)c1ccc(Cl)cc1)N1CCOCC1
inactive: outcome [1] | outcome [2] | outcome [3] | outcome [4]

COc1nn(-c2ccccc2)c(=O)c(Cl)c1Cl
inactive: outcome [1] | outcome [2] | outcome [3] | outcome [4]

C=C1C(=O)[C@]23C[C@H]1CC[C@H]2[C@]1(C)[C@@H](OC(C)=O)CC[C@@](C)(C(=O)OC)[C@H]1C[C@@H]3OC(C)=O
inactive: outcome [1] | outcome [2] | outcome [3] | activity change, negative = cytotoxicity [4] -15.7% [at 8 µM]

O=C(N/N=C/c1ccsc1)c1cc(-c2cccs2)nc2ccccc12
inactive: outcome [1] | outcome [2] | outcome [3] | outcome [4]

CN(CCc1cn[nH]c1)Cc1nc(C(c2ccccc2)c2ccccc2)no1
inactive: outcome [1] | outcome [2] | outcome [3] | outcome [4]

Cn1nnnc1Sc1ncnc2scc(-c3cccc(C(F)(F)F)c3)c12
inactive: outcome [1] | outcome [2] | outcome [3] | outcome [4]

Cc1noc(/C=C/c2ccco2)c1S(=O)(=O)N1CCC(C(=O)NC(C)c2ccccc2)CC1 (stereo unspecified)
inactive: outcome [1] | outcome [2] | outcome [3] | outcome [4]

O=C(CCc1ccc(S(=O)(=O)NCc2ccccc2)cc1)NCc1ccco1
inactive: outcome [1] | outcome [2] | outcome [3] | outcome [4]

O=C(O)c1cccc(N/N=C/c2cccs2)c1
inactive: outcome [1] | outcome [2] | outcome [3] | outcome [4]

NC(=O)[C@H]1CC2(CC(c3cccc(NC(=O)COc4ccc(Cl)cc4)c3)=NO2)CN1C(=O)C(c1ccccc1)c1ccccc1 (stereo partly specified)
inactive: outcome [1] | outcome [2] | outcome [3] | outcome [4]

Nc1ncnc2c(C3OC(CO)C(O)C3O)scc12 (stereo unspecified)
inactive: outcome [1] | outcome [2] | outcome [3] | outcome [4]

Cn1c(CCN2CCN(c3ccccn3)CC2)nc2cc(NS(=O)(=O)c3ccc(Cl)cc3)ccc21
inactive: outcome [1] | outcome [2] | outcome [3] | outcome [4]

CCCCNC(=O)C(Sc1ccccc1)c1ccccc1 (stereo unspecified)
inactive: outcome [1] | outcome [2] | outcome [3] | outcome [4]

CCN(CC(=O)Nc1c(F)cccc1F)C(=O)c1cc(S(=O)(=O)N(CC)CC)ccc1N1CCCCC1
inactive: outcome [1] | outcome [2] | outcome [3] | outcome [4]

Cc1ccc(NC(=O)c2ccc([N+](=O)[O-])s2)cc1S(=O)(=O)N1CCOCC1
inactive: outcome [1] | outcome [2] | outcome [3] | outcome [4]

CN(C)N=Nc1nc[nH]c1C(N)=O
inactive: outcome [1] | outcome [2] | outcome [3] | outcome [4]

Oc1ccc(C[C@H]2CNC(=S)N2CC2CCCN2C[C@H](Cc2ccccc2)N2C[C@H](Cc3ccc(O)cc3)N(CCc3ccccc3)C2=S)cc1 (stereo partly specified)
inactive: outcome [1] | outcome [2] | outcome [3] | outcome [4]

FC(F)(F)c1nnc2c(Sc3ccc(Cl)cc3)nc3ccccc3n12
inactive: outcome [1] | outcome [2] | outcome [3] | outcome [4]

COc1ccc(S(=O)(=O)Nc2ccc3c(c2)C(=O)N([C@H](C)CO)C[C@H](C)[C@@H](CN(C)S(=O)(=O)c2ccc(C)cc2)OCCCC[C@H](C)O3)cc1
inactive: outcome [1] | outcome [2] | outcome [3] | outcome [4]

COc1cc(Cl)c(NC2=CC(=O)C(=O)c3ccccc32)c(OC)c1
inactive: outcome [1] | outcome [2] | outcome [3] | outcome [4]

O=C(Nc1cccc(Br)c1)c1ccc2c(c1)SC1=NS(=O)(=O)CCN12
inactive: outcome [1] | outcome [2] | outcome [3] | outcome [4]

COc1ccc(NC(=O)C(Sc2nnc(-c3ccncc3)n2-c2ccccc2C)c2ccccc2)cc1Cl (stereo unspecified)
inactive: outcome [1] | outcome [2] | outcome [3] | outcome [4]

CC(=O)OC(C)(C)/C=C/C(=O)[C@](C)(O)C1[C@H](O)C[C@@]2(C)C3CC=C4C(C=C(O[C@@H]5O[C@H](CO)[C@@H](O)[C@H](O)[C@H]5O)C(=O)C4(C)C)[C@]3(C)C(=O)C[C@]12C (stereo partly specified)
inactive: outcome [1] | outcome [2] | outcome [3] | outcome [4]

CCSc1nc(-c2ccccc2)nc(C(Cl)Cl)n1
inactive: outcome [1] | outcome [2] | outcome [3] | outcome [4]

C[C@H](CO)N1C[C@H](C)[C@H](CN(C)S(=O)(=O)c2cccc(F)c2)OCc2ccccc2-c2c(n(C)c3ccccc23)C1=O
inactive: outcome [1] | outcome [2] | outcome [3] | outcome [4]

COC(=O)C12OCC34C(CC5C(C)=C(O)C(=O)CC5(C)C3C(O)C1O)OC(=O)C(OC(=O)C=C(C)C)C24 (stereo unspecified)
inactive: outcome [1] | outcome [2] | outcome [3] | outcome [4]

O=C1/C(=C\c2ccc(Cl)c(Cl)c2)CN(C(=O)CCN2CCOCC2)C/C1=C/c1ccc(Cl)c(Cl)c1
inactive: outcome [1] | outcome [2] | outcome [3] | outcome [4]

O=C(Nc1ccc(S(=O)(=O)NC2=NCCCCC2)cc1)c1ccc([N+](=O)[O-])s1
inactive: outcome [1] | outcome [2] | outcome [3] | outcome [4]

O=C(CCCN1C(=O)/C(=C/c2cccc(Br)c2)SC1=S)Nc1cccnc1
inactive: outcome [1] | outcome [2] | outcome [3] | outcome [4]

O=C1c2ccccc2C(=O)c2[nH]c(=O)[nH]c21
inactive: outcome [1] | outcome [2] | outcome [3] | outcome [4]

O=C(CCCN1C(=O)/C(=C/c2ccccc2OC(F)F)SC1=S)Nc1cccnc1
inactive: outcome [1] | outcome [2] | outcome [3] | outcome [4]

COc1ccc(Br)cc1/C=C/C(=O)c1ccc(NC(C)=O)cc1
inactive: outcome [1] | outcome [2] | outcome [3] | outcome [4]

C[C@H](CO)N1C[C@H](C)[C@@H](CN(C)Cc2ccncc2)Oc2ccc(NC(=O)Nc3ccc(C(F)(F)F)cc3)cc2CC1=O
inactive: outcome [1] | outcome [2] | outcome [3] | outcome [4]

Cc1cccc(NCc2ccc(O)c3ncccc23)c1C
inactive: outcome [1] | outcome [2] | outcome [3] | outcome [4]

Oc1ccc(/C=N\Nc2cc(N3CCOCC3)nc(N3CCOCC3)n2)c(O)c1
inactive: outcome [1] | outcome [2] | outcome [3] | outcome [4]

C[C@H](O)C#Cc1ccc2c(c1)O[C@H](CN(C)Cc1ccc(-c3ccccc3)cc1)[C@@H](C)CN([C@@H](C)CO)S2(=O)=O
inactive: outcome [1] | outcome [2] | outcome [3] | outcome [4]

Cc1ccc(S(=O)(=O)Nc2ccc3c(c2)C(=O)N([C@H](C)CO)C[C@H](C)[C@@H](CN(C)S(=O)(=O)c2ccc(C)cc2)OCCCC[C@H](C)O3)cc1
inactive: outcome [1] | outcome [2] | outcome [3] | outcome [4]

C=C1C(=O)O[C@@H]2[C@H]1CC[C@H](C)[C@]1(O)CCC(=O)[C@@]21C
inactive: outcome [1] | outcome [2] | outcome [3] | outcome [4]

CCCCCCN1C[C@@H](n2cc(-c3ccc(F)cc3)nn2)[C@H](O)C[C@@H]1c1ccc(Cl)cc1
inactive: outcome [1] | outcome [2] | outcome [3] | outcome [4]

O=C(Nc1ccc(F)cc1)c1nc(S(=O)(=O)Cc2ccccc2)ncc1Cl
inactive: outcome [1] | outcome [2] | outcome [3] | outcome [4]

CN(C)CCOc1ccc2c(c1)C(=O)C(=Cc1ncc([N+](=O)[O-])n1C)C2
inactive: outcome [1] | outcome [2] | outcome [3] | outcome [4]

COc1ccc(-c2ccc3c(c2)[C@H]2[C@H](CCN2S(=O)(=O)c2ccc(OC)cc2)[C@H](CO)N3C)cc1
inactive: outcome [1] | outcome [2] | outcome [3] | outcome [4]

C[C@H](CO)N1C[C@H](C)[C@@H](CN(C)Cc2ccccc2)OCCCC[C@H](C)Oc2ccc(NC(=O)Nc3ccc(C(F)(F)F)cc3)cc2C1=O
inactive: outcome [1] | outcome [2] | outcome [3] | outcome [4]

O=C(Nc1cccc(Cl)c1)Nc1csc([N+](=O)[O-])c1
inactive: outcome [1] | outcome [2] | outcome [3] | outcome [4]

C=CCC[C@H](Cc1ccc(F)cc1)C(=O)OC[C@H](Cc1c[nH]c2ccccc12)NC(=O)[C@H](CC=C)CC(=O)N(CCO)Cc1ccccc1
inactive: outcome [1] | outcome [2] | outcome [3] | outcome [4]

COc1cccc(/C=C2\SC(=S)N(CCC(=O)NCCc3ccc(O)cc3)C2=O)c1
inactive: outcome [1] | outcome [2] | outcome [3] | outcome [4]

COc1ccc(NS(=O)(=O)c2ccc(N3CCCC3)c(NC(=S)Nc3ccc(SC(F)F)cc3)c2)cc1
inactive: outcome [1] | outcome [2] | outcome [3] | outcome [4]

CC(=O)c1cccc(-c2csc3ncnc(Sc4nnnn4C)c23)c1
inactive: outcome [1] | outcome [2] | outcome [3] | outcome [4]

COc1cccc(S(=O)(=O)N(C)C[C@H]2OCc3ccccc3-c3c(n(C)c4ccccc34)C(=O)N([C@H](C)CO)C[C@H]2C)c1
inactive: outcome [1] | outcome [2] | outcome [3] | outcome [4] | outcome [5] | max activity [6] 28.2% [at 2.1 µM, hits give low values] | outcome [7]

COc1ccc(NC(=O)Nc2ccc3c(c2)C(=O)N([C@@H](C)CO)C[C@@H](C)[C@@H](CN(C)Cc2ccc(Cl)c(Cl)c2)OCCCC[C@@H](C)O3)cc1
inactive: outcome [1] | outcome [2] | outcome [3] | outcome [4] | outcome [5] | max activity [6] -14.2% | outcome [7] | outcome [8]
